Experimental findings from PubChem BioAssay (NCI) are described below.

“And” between values parts separate entries of the source, which are not always exact repeats. Identical values can stand only once. Compounds without any hit were thinned out: in the full panel of roughly 83,000, 20% have a hit.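 How to read the values: 0–100, growth inhibition (40 = 60% inhibited); 0, no net growth; -100 to 0, cell death (-40 = 40% of starting cells died; -100 = all dead).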 The source made the active and inactive calls. How the source made its calls: active means growth percent below 10; inactive means the rest. Where a SMILES comes first, the peptide text is derived from it.

This assay relates to HCT-116 colon. Put plainly: NCI-60 one-dose screen, 48 h (100 = growth as untreated, 0 = no growth, -100 = all killed). Particulars: 10 µM unless noted.
Turning to `NC(Cc1c[nH]c2ccccc12)C(=O)O` (stereo not drawn), the growth is 91.4% (inactive) and 86.7% (inactive).

Turning to `CC(=O)Nc1ccc(S(N)(=O)=O)cc1`, the growth was 94.2% (inactive) and 93.6% (inactive).

For the compound `COc1ccc(Nc2ccc3ccccc3c2)cc1`, the growth was 79% (inactive).

For the compound `CC1CCC(C(C)C)C(NNC(N)=O)C1` (stereo not drawn), the growth is 99.5% (inactive).

For `Cc1cc(-c2ccc(N=Nc3ccc4c(S(=O)(=O)O)cc(S(=O)(=O)O)c(N)c4c3O)c(C)c2)ccc1N=Nc1ccc2c(S(=O)(=O)O)cc(S(=O)(=O)O)c(N)c2c1O`, the growth was 85.8% (inactive).

With `CCCCCCCCCCCCCCCc1ccc(N)c(OC2OC(CO)C(O)C(O)C2O)c1` (stereo not drawn), the growth was 87.7% (inactive).

Regarding `CCOC(=O)c1c(C)cc(=O)oc1C`, the growth was 95.4% (inactive).

With `Cc1cc2ccccc2cn1`, the growth is 99% (inactive) and 108% (inactive).

In the case of `O=C(CO)C(O)C(O)C(O)C(O)CO` (stereo not drawn), the growth is 99.7% (inactive) and 97.4% (inactive).

On to `COc1ccc(C(=O)CC(c2ccccc2)C(C#N)c2ccccc2)cc1` (stereo not drawn), for which the growth is 91.2% (inactive).

As for `Fc1ccc([I+]c2ccc(F)cc2)cc1`, the growth is 32.9% (inactive).

Turning to `CN(C)c1ccc(/C=C\C(=O)c2ccccc2)cc1`, the growth was 75.9% (inactive) and 94.2% (inactive) and 59.2% (inactive).

As for `O=[N+]([O-])c1cccc(SSc2cccc([N+](=O)[O-])c2)c1`, the growth was 94% (inactive).

As to `O=C(O)/C=C\C(=O)Nc1cccc2ccccc12`, the growth is 103% (inactive) and 101% (inactive).

As to `CCc1cc(C)cc(O)c1`, the growth was 98.2% (inactive).

As for `Brc1ccc(SSc2ccc(Br)cc2)cc1`, the growth is 56.6% (inactive).

In the case of `ClCCOCCOc1ccc(C2CCCCC2)cc1`, the growth was 99.5% (inactive).

Consider `CN(C)CC1CCCCCC(CN(C)C)C1=O` (stereo not drawn), for which the growth is -35.5% (active).

`NN1CCOC(c2ccccc2)C1` (stereo not drawn): the growth was 91.2% (inactive).

With `NC(Cc1ccccc1)C(=O)NC(Cc1ccccc1)C(=O)O` (stereo not drawn) (H-Phe-Phe-OH; configuration not given here), the growth was 103% (inactive) and 100% (inactive).

For the compound `c1ccc(CNCCNCc2ccccc2)cc1`, the growth is 103% (inactive).

Turning to `CC1=C/C(O)CC(=O)Cc2nc(co2)C(=O)N2CCC=C2C(=O)OC(C(C)C)C(C)/C=C\C(=O)NC/C=C\1` (stereo not drawn), the growth is 34.3% (inactive).

As to `O=C1CSC2=NCCN12`, the growth is 82.7% (inactive) and 63.8% (inactive).

Take `Cn1cnc([N+](=O)[O-])c1Sc1ncn[nH]1`: the growth was 101% (inactive).

On to `Nc1ncnc2c1ncn2C1OC(COP(=O)(O)O)C(O)C1O` (stereo not drawn), for which the growth was 108% (inactive).

Turning to `NC1CCC(C(=O)O)CC1` (stereo not drawn), the growth was 94.9% (inactive) and 99.3% (inactive).

With `CC[C@H](CC[C@@H](C)[C@H]1CC[C@H]2[C@@H]3CC=C4C[C@@H](O)CC[C@]4(C)[C@H]3CC[C@]12C)C(C)C`, the growth is 94.6% (inactive) and 105% (inactive).

On to `c1ccc2c(c1)OC1OC2Oc2ccccc21`, for which the growth is 113% (inactive).

Regarding `CCCCOc1ccc(Nc2cc(Cl)ccc2C(=O)O)cn1`, the growth was 93.7% (inactive) and 92.4% (inactive).

Turning to `CC(C)(O)C(=O)O`, the growth is 100% (inactive).

`c1ccc(-c2nc3ccccc3s2)cc1`: the growth is 97.3% (inactive).

On to `CC(=O)OCC1OC(OC(C)=O)C(OC(C)=O)C(OC(C)=O)C1OC(C)=O` (stereo not drawn), for which the growth is 103% (inactive).

Regarding `CCN(CCNS(C)(=O)=O)c1ccc(N)c(C)c1`, the growth is -52.9% (active) and 43.1% (inactive).

Turning to `OC1COC(OCc2ccccc2)C(O)C1O` (stereo not drawn), the growth is 99.6% (inactive).

Regarding `NC(=O)NCCCC(N)C(=O)O` (stereo not drawn), the growth was 104% (inactive).

Take `CC(C)C(C)(C)c1ccc(O)cc1`: the growth is 105% (inactive).

In the case of `Cl`, the growth is 104% (inactive).

`N#CC(C#N)N=Nc1cc(Cl)ccc1Cl`: the growth was 97.2% (inactive).
